Only some compounds are listed: those with a hit (about 2.7% of all), similar ones and a draw of the others.
GLP-1R agonist: activates the human GLP-1 receptor | P43220 | HEK293 GLP-1R CRE-luciferase, luminescence, 4-6 h; cells express a hypersensitive GLP-1R form | Potency, µM (series often up to 45.6 µM), for the others: at the highest dose activation, usual class: activators | 380,000 tested, 0.007% active; note: % of control where 0% means no effect
TrxR1 substrate: substrates of rat thioredoxin reductase 1 | purified TrxR1 substrate turnover, NADPH consumption readout | AID 588456 | O89049 | Potency, µM (highest dose often 114 µM), for inactives: at the highest dose activity change, negative = substrate turnover | 390,000 tested, 0.01% active; note: % is set by controls: 0 for no effect and ±100 for the full control effect; nearly all actives have a fitted effect of over 50% in size
Target sequence (O89049 whole entry, looked up): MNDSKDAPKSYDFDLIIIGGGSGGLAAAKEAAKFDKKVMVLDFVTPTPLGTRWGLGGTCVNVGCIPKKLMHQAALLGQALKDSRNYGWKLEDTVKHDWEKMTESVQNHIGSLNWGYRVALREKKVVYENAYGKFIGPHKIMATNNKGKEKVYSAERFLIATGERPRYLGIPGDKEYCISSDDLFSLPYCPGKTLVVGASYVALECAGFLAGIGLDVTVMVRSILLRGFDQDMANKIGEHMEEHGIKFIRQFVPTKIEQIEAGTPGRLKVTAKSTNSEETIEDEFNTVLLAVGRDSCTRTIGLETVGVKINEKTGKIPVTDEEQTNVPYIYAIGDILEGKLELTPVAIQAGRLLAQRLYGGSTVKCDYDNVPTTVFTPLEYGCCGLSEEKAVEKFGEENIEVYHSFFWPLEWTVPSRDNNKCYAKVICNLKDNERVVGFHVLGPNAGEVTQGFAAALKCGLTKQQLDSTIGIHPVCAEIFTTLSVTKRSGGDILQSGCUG
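Rat TrxR1, dispensed at 90 nM, was prereduced with 400 uM NADPH (final) for 5 min at ~22 deg C, then incubated with compound 15 min before 400 uM selenite. A first-read NADPH fluorescence drop versus no-compound background flagged substrates.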
GLP1R cytotox: cytotoxicity counter-screen for GLP-1 receptor inverse agonists. HEK293 cAMP-luciferase reporter cells, luminescence, 24 h. Potency, µM (doses to about 38.3 µM), for the others: top-dose activity change, negative = inhibition, actives largely listed as inhibitors. 410,000 tested, 0.13% active. AID 624418;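 note: loss of luciferase light is scored as toxicity; % is set by controls: 0 for no effect and ±100 for the full control effect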
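Compound-treated cells are incubated 24 hr at 37 deg C under 5% CO2 after a 12 hour attachment period, then luciferase detection reagent is added and luminescence is measured following 12 min at room temperature; lowered signal indicates toxicity.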
GLP-1R inv ag: GLP-1 receptor (human) inverse agonism; P43220; HEK293 GLP-1R CRE-luciferase, luminescence, 24 h; GLP-1R form is constitutively active; Potency, µM (highest dose often 38.3 µM), inactives show top-dose activity change, negative = inhibition, hits mostly inhibitors; 410,000 tested, 1.6% active; note: % is set by controls: 0 for no effect and ±100 for the full control effect; nearly all actives have a fitted effect of over 55% in size
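Constitutively active GLP-1R drives a cAMP-responsive luciferase in stably transfected HEK293 cells; test compounds are added after overnight (12 h) attachment and left 24 hr, and signal loss in luminescence marks inhibition.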
IDH1 R132H inh: inhibitors of human mutant IDH1 R132H. O75874. IDH1-R132H enzyme, NADPH consumption, diaphorase/resazurin fluorescence. Potency, µM (doses to about 76.6 µM), for inactives: top-dose activity change, negative = inhibition, usual class: inhibitors. 390,000 tested, 0.093% active. AID 602179; note: % is set by controls: 0 for no effect and ±100 for the full control effect; nearly all actives have a fitted effect of over 65% in size
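IDH1-R132H (0.5 ug/mL dispensed) in pH 7.5 Tris buffer was preincubated 30 min with compound, then given a substrate mix of 0.016 mM NADPH and 2 mM alpha-KG for 80 min at room temperature; remaining NADPH was read by diaphorase/resazurin fluorescence.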
TrxR1 inh: blocks rat thioredoxin reductase 1 | O89049 | Potency, µM (highest dose often 114 µM), for the others: at the top dose activity change, negative = inhibition, most hits filed as inhibitors | recombinant rTrxR1, NADPH fluorescence consumption, selenite substrate | 390,000 tested, 1% active; note: % is set by controls: 0 for no effect and ±100 for the full control effect; nearly all actives have a fitted effect of over 65% in size
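Rat TrxR1 (90 nM in the dispensed reagent) was pre-reduced with 400 uM NADPH for 5 min at room temperature, then incubated with compound for 15 min. After 400 uM selenite was added, NADPH fluorescence (Ex 340/Em 450 nm) was followed for 8 min.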
An asterisk follows results filed as active; ? = inconclusive; . = no result given; [ ] = dose if it differs, or a comment. Calls come from the whole dose curve; as a rule, active = well fitted curve in the direction sought with a large enough effect; inconclusive = small, poorly fitted or top-dose-only effect, or another doubt; inactive = no such curve, though single readings can be large; an effect the other way counts as inactive or inconclusive. Potency is the fitted concentration of half-maximal effect.

SMILES	GLP-1R agonist	TrxR1 substrate	GLP1R cytotox	GLP-1R inv ag	IDH1 R132H inh	TrxR1 inh
Cc1ccc(O)c(CNc2nc3ccccc3n2C(C)C)c1	0%	-1%	3%	?	0%	28%
Cc1ccc(C)c2[nH]c(=O)c(C(c3nnnn3C(C)(C)C)N3CC=C(c4ccc(F)cc4)CC3)cc12 (configuration not stated)	5%	11%[0.457 µM]	5%	?	7%	71µM*
CCc1nn(CC(=O)Nc2cccc(C(C)=O)c2)c(=O)c2cc3sccc3n12	.	2%	-2%	4%	-17%	16%
O=C(c1ccc(CS(=O)c2ccccc2Cl)o1)N1CCN(c2cccc(Cl)c2)CC1 (configuration not stated)	.	-2%	?	0.89µM*	-13%	23%
Cc1ccc2cc(CN(C(=O)c3ccco3)c3cccc(C)c3C)c(=O)[nH]c2c1	10%	6%	-6%	-5%	-20%	18µM*
CCOC(=O)Nc1ccc2c(c1)N(C(=O)CCN1CCOCC1)c1ccccc1S2=O (configuration not stated)	-10%	2%	?	-3%	-3%	32µM*
Cc1nc(-c2cccc(NC(=O)c3ccco3)c2)cs1	12%	-3%	-6%	8%	1%	4%
CN1CC=C2C(C#N)=C(N)C(C#N)(C#N)[C@H](c3cccc(Cl)c3)C2C1 (some centres not stated)	10%	25%[57.1 µM]	107%	-10%	-23%	8%[57.1 µM]
S=C(Nc1cccc2ccccc12)Nc1cccc2ccccc12	10%	89%	-19%	?	5%	30%
Cc1cc(O)c(CN(C)C)c2c1C(=O)/C(=C/c1ccco1)O2	-4%	-12%	102%	40%	5%	56µM*
CC(=O)Nc1cccc(NC(=O)Cc2csc(COc3cccc(C)c3)n2)c1	.	2%	-6%	-25%	-12%	18%
O=C(C[N+]1(CCc2ccccc2)CCOCC1)c1cccc([N+](=O)[O-])c1	.	6%	.	.	.	30%
COc1ccc(N(Cc2ccccc2)S(=O)(=O)c2cccc(C(=O)NC3=NCCS3)c2)cc1	-3%	-3%	-28%	10µM*	5%	2%
CC(NC(=O)c1ccccc1Br)c1ccc2c(c1)CCCC2 (configuration not stated)	-9%	-1%	6%	?	8%	8%
O=C(Nc1ccc(NC(=O)c2ccco2)cc1)c1ccco1	-3%	3%	-7%	20%	-16%	6%
CCCn1c(=O)c2sccc2n2c(CCCC(=O)N3CCN(c4ccccc4OC)CC3)nnc12	.	3%	-10%	4%	12%	13%
O=C(c1ccc(-c2ccc([N+](=O)[O-])cc2)o1)N1CCCC(C(F)(F)F)C1 (configuration not stated)	?	-12%	0%	?	5%	?
COc1ccc(-c2[nH]c(-c3ccc4c(c3)OCO4)nc2-c2ccccc2)cc1	-10%	60%	?	1.8µM*	8%	-23%
CN(CC1COc2ccccc2O1)C(=S)NC1CCCCC1 (configuration not stated)	-2%	6%	-5%	5µM*	-1%	37%
COc1ccccc1CNC(=O)Cn1nc(C)n2cccc2c1=O	.	22%	-11%	0%	-2%	32%
CCOC(=O)N1CCN(CCC(=O)c2ccc(OC)cc2)CC1	-1%	5%	0%	3%	-2%	3.5µM*
Cc1cccc(NC(=O)Cn2c(=O)n(CCCS(=O)(=O)C3CCCCC3)c(=O)c3ccccc32)c1	-4%	-5%	1%	-2%	-7%	-1%
COc1ccc(C2NC(=O)c3n[nH]c(C)c32)c(OC)c1 (configuration not stated)	3%	6%	2%	52%	-3%	13%
C[C@]12CC[C@@H]3c4ccc(O)cc4CC[C@H]3[C@@H]1CCC2OC(=O)CCC1CCCC1 (some centres not stated)	0%	.	.	.	.	.
COc1ccc(OC)c(S(=O)(=O)NCC(c2cccs2)S(=O)(=O)c2ccc(F)cc2)c1 (configuration not stated)	.	2%[57.1 µM]	1%	-18%	9%	3.2µM*
SMILES	GLP-1R agonist	TrxR1 substrate	GLP1R cytotox	GLP-1R inv ag	IDH1 R132H inh	TrxR1 inh
COc1ccccc1-[n+]1c(C)cc(/C=C2\Sc3ccccc3N2C)cc1C	-6%	-19%	-11%	2.5µM*	0%	-3%
COc1ccc(C2=CC3=C(Br)C(=O)C(C)(OC(=O)c4cccs4)C(=O)C3=CO2)cc1 (configuration not stated)	-5%	-13%	-8%	2%	-1%	50µM*
O=C(NCCc1cccs1)C(c1ccccc1)c1ccccc1	5%	-2%	-22%	?	1%	8%
CCc1nnc(NS(=O)(=O)c2ccc(NC(=S)NC(=O)/C=C/c3ccccc3)cc2)s1	0%	-14%	14%	18%	-18%	-76%
CCOc1ccc(C(=O)CC(C(=O)O)N2CCCCC2)cc1 (configuration not stated)	-8%	-10%	-20%	?	-5%	14µM*
CN1[C@H]2CC(OC(=O)[C@H](CO)c3ccccc3)C[C@H]1[C@H]1O[C@H]12 (some centres not stated)	2%	.	.	.	.	.
Cc1cccc(C)c1NC(=O)C(C)c1ccc(-c2ccccc2)c(F)c1 (configuration not stated)	-13%	0%	-4%	10µM*	-1%	13%[57.1 µM]
O=C1/C(=C/c2ccc(N3CCOCC3)o2)SC(=Nc2ccccc2)N1CCc1c[nH]c2ccccc12	-53%	-6%	?	1.1µM*	-2%	10µM*
Cc1cc(OC(C)C(=O)N(Cc2ccco2)Cc2ccco2)cc(C)c1Cl (configuration not stated)	.	-7%	1%	10µM*	18%	17%
Cc1nn(-c2nc3ccccc3n2Cc2ccccc2)c2c1C(=O)CC(C)(C)C2	-4%	-2%[57.1 µM]	-14%	2.2µM*	6%	14%[57.1 µM]
CCOC(=O)c1c(NC(=S)N2CCN(C)CC2)sc(C)c1-c1ccccc1	-3%	3%	?	1.8µM*	0%	14%
CC(C)C(=O)Nc1cccc(COc2ccc(CN(CCc3ccccc3)C(=O)OC(C)(C)C)cc2)c1	-1%	0%	13%	6.3µM*	11%	43%
Cc1ccc(NC(=O)N2CCC(NC(=O)c3cccc(C)c3)CC2)cc1	18%	11%	-16%	-14%	-1%	?
O=C(NCCn1cc(SCc2ccccc2)c2ccccc21)c1c(F)cccc1F	12%	3%[57.1 µM]	3%	10µM*	9%	20%[57.1 µM]
C/C(=N\NC(=O)C(c1ccccc1)c1ccccc1)c1ccccn1	-10%	4%	?	2.8µM*	-1%	10%
Cc1ccc(C(=O)N2CCN3C(=O)c4ccccc4C23c2ccc(Cl)cc2)cc1 (configuration not stated)	-44%	-8%[57.1 µM]	?	?	1%	12%[57.1 µM]
CCOC(=O)c1c(NC(=S)N2CCOCC2)sc2c1CCN(C(=O)OCC)C2	10%	6%[57.1 µM]	?	10µM*	-14%	-8%
